From PubChem BioAssay
GPR151 activ = activators of human GPR151, primary screen, cell-based, PathHunter beta-arrestin, luminescence | PathHunter beta-arrestin GPR151 cells | actives 1% (n = 650,000) | AID 1508602, 2020 | G-protein coupled receptor 151 (Homo sapiens), Q8TDV0 | activation, % at 11.2 µM; in the data active = activation above about 4.9%;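 also: 0% = median of compound wells and 100% = cells with positive control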
TEAD-YAP inh = TEAD-YAP interaction inhibition, primary screen, TEAD-YAP interaction inhibitor project, luminescence, HEK-TIYL cells. TEAD-Gal4/YAP UAS-luciferase luminescence. inhibition, % at 9.12 µM. actives 1.4% (n = 640,000). AID 1259422, 2018; in the data active = inhibition above about 32%;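 also: 0% = median of test compound wells and 100% = reference inhibitor wells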
FBW7 activator = FBW7 E3 ligase activators, primary screen, biochemical, AlphaScreen, human | F-box/WD repeat-containing protein 7 (Homo sapiens), Q969H0 | AlphaScreen FBW7–phospho-cyclin E peptide binding, activator screen | normalized activity (activation), % at 26.1 µM | actives 0.13% (n = 650,000); in the data active = normalized activity above about 1.9%;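 also: purified mutant Fbw7 with reduced substrate affinity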
MITF inh = MITF inhibitors, primary screen, biochemical, AlphaScreen, human; Microphthalmia-associated transcription factor (Homo sapiens), O75030; inhibition, % at 2.6 µM; actives 0.91% (n = 650,000); AlphaScreen MITF homodimerization, bead proximity signal; in the data active = inhibition above about 50%;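 also: 0% = vehicle wells with protein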
Target sequence (O75030 whole entry, looked up): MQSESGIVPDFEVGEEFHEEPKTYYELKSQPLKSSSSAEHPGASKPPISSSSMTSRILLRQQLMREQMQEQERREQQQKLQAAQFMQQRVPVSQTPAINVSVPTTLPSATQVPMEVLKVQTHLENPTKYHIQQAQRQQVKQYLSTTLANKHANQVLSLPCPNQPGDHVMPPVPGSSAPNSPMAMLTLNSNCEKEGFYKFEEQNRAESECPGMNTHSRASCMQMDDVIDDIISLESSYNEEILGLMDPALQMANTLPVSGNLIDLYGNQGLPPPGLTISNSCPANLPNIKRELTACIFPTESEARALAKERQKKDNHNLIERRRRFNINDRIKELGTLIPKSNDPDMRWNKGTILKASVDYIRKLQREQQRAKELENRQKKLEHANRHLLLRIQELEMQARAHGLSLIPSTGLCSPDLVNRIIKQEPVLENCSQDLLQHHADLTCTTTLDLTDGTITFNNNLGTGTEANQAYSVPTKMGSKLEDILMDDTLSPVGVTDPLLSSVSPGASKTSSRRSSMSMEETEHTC
MITF confirm = MITF inhibitors, retest of hits, confirmation, biochemical, AlphaScreen, triplicate; AID 1259372, 2018; AlphaScreen MITF homodimerization, biotin/His-MITF beads; shares compounds with MITF inh; actives 16% (n = 4,700); inhibition, % at 2.6 µM;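 active = inhibition above a cutoff derived from the DMSO control wells, cut at about 28% in these data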;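 also: 0% = MITF dimer wells with DMSO only; inhibitors lower the bead chemiluminescence by keeping MITF from dimerizing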
AS interf DR = AlphaScreen optical interference compounds, dose response, counter-screen, biochemical, HTS. AID 1259373, 2018. shares compounds with MITF inh. actives 6% (n = 480). IC50, µM. AlphaScreen optical interference counterscreen, cell-free; call rule not given here
AlphaScreen intf2 = AlphaScreen optical interference compounds, counter-screen for MITF inhibitor project, biochemical, triplicate; inhibition, % at 2.6 µM; LysRS AlphaScreen counterscreen, signal interference; shares compounds with MITF inh; actives 7.6% (n = 4,700);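 active = inhibition above a cutoff derived from the DMSO control wells, cut at about 30% in these data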
The depositor's hits bear a star; ! = not active in a repeat. Hits are enriched below; roughly 3.4% of the tested compounds scored in any of these assays.

Fc1ccc(CN2CCN(Cc3ccc4ccccc4c3)CC2)cc1 was read as GPR151 activ 1.0, TEAD-YAP inh -7.4, FBW7 activator -0.1, MITF inh 78.7*, MITF confirm 19.7 and AlphaScreen intf2 14.2.
CN(C)CCN(C)Cc1ccc(-c2ccccc2)cc1 was read as GPR151 activ -1.3, TEAD-YAP inh 4.5, FBW7 activator -0.1, MITF inh 52.3*, MITF confirm -10.0 and AlphaScreen intf2 -7.4.
For CCn1c2ccccc2c2cc(CN3CCN(Cc4ccc(OC)c(Br)c4)CC3)ccc21 the results were GPR151 activ -0.2, TEAD-YAP inh 1.1, FBW7 activator -0.5, MITF inh 60.2*, MITF confirm 14.2 and AlphaScreen intf2 19.2.
Screening CCOc1ccc(CN2CCN(Cc3cc(OC)ccc3OC)CC2)cc1 returned GPR151 activ -1.1, TEAD-YAP inh 5.5, FBW7 activator 0.3, MITF inh 79.0*, MITF confirm 7.7 and AlphaScreen intf2 22.3.
`COc1cc(OC)c(OC)cc1CN1CCSCC1` gave GPR151 activ 0.3, TEAD-YAP inh -5.1, FBW7 activator -0.1 and MITF inh 40.4.
`COc1cccc(CNC(=O)c2cc3c(C)nc4ccccc4c3o2)c1` gave GPR151 activ 0.3, TEAD-YAP inh 25.3, FBW7 activator -0.1 and MITF inh 2.5.
`COc1ccc(CNC(=O)N2CCC(Cn3cnc4ccccc43)CC2)cc1` gave GPR151 activ -0.3, TEAD-YAP inh 4.8, FBW7 activator -0.3, MITF inh 57.5*, MITF confirm 8.0 and AlphaScreen intf2 17.0.
Cc1ccc(C)c(OCCCCNCCO)c1C was read as GPR151 activ -0.5, TEAD-YAP inh 1.4, FBW7 activator -0.1, MITF inh 55.5*, MITF confirm -13.4 and AlphaScreen intf2 -3.1.
Screening COc1ccc(CCNC(=O)CCn2c(SCC(=O)Nc3cccc(C(F)(F)F)c3)nc3ccccc3c2=O)cc1OC returned GPR151 activ 1.0, TEAD-YAP inh 4.1, FBW7 activator 0.2, MITF inh 56.4*, MITF confirm -9.4 and AlphaScreen intf2 -1.7.
`CC1(C2CC2)NC(=O)N(CC(=O)Nc2ccc(S(=O)(=O)N3CCCCC3)cc2)C1=O` (centres undefined) gave GPR151 activ -1.4, TEAD-YAP inh -0.1, FBW7 activator 0.6, MITF inh 61.9*, MITF confirm 4.7 and AlphaScreen intf2 10.6.
COc1cc(CN2CCN(Cc3ccccn3)CC2)cc(OC)c1OC was read as GPR151 activ -0.8, TEAD-YAP inh -4.8, FBW7 activator -0.1, MITF inh 79.0*, MITF confirm 0.7 and AlphaScreen intf2 14.8.
CC(C)Cn1c(CN2CCC(C)CC2)nc2c1c(=O)n(C)c(=O)n2C was read as GPR151 activ -0.7, TEAD-YAP inh -6.8, FBW7 activator 0.7 and MITF inh 17.7.
`O=C(COC(=O)/C=C/c1ccco1)NCc1ccco1` gave GPR151 activ -1.7, TEAD-YAP inh -3.1, FBW7 activator -0.1, MITF inh 63.5*, MITF confirm 63.5*, AS interf DR >6.6 and AlphaScreen intf2 -1.3.
`NNC(=O)c1cc(-c2ccc(Cl)cc2)n[nH]1` gave GPR151 activ 1.3, TEAD-YAP inh -12.0, FBW7 activator 0.0, MITF inh 56.5*, MITF confirm -1.8 and AlphaScreen intf2 -2.6.
Screening O=C(CNCCC1=CCCCC1)Nc1ccccc1N1CCOCC1 returned GPR151 activ -0.8, TEAD-YAP inh -0.3, FBW7 activator 0.4, MITF inh 76.8*, MITF confirm -14.5 and AlphaScreen intf2 0.6.
For Cc1cc(=O)[nH]c(N/N=C/c2cccc(Cl)c2Cl)n1 the results were GPR151 activ -1.5, TEAD-YAP inh 0.9, FBW7 activator 0.6, MITF inh 79.2*, MITF confirm -2.7 and AlphaScreen intf2 6.6.
Cc1ccnc(N2C3CCC2CC(O)(c2ccccc2)C3)n1 (centres undefined) was read as GPR151 activ -0.8, TEAD-YAP inh 7.9, FBW7 activator 0.0, MITF inh 53.5*, MITF confirm 12.2 and AlphaScreen intf2 13.0.
`COc1cccc(CN2CCN(Cc3cccc(OC)c3OC)CC2)c1OC` gave GPR151 activ 0.4, TEAD-YAP inh -2.0, FBW7 activator -0.4, MITF inh 74.3*, MITF confirm 6.0 and AlphaScreen intf2 10.3.
Fc1ccc(Cn2nnnc2C(c2ccc3ncccc3c2)N2CCCC2)cc1 (centres undefined) was read as GPR151 activ 0.7, TEAD-YAP inh -7.2, FBW7 activator 0.0 and MITF inh -5.6.
For COc1cc(C(F)(F)F)c(C(=O)NC2(O)C(=O)c3ccccc3C2=O)cn1 the results were GPR151 activ -1.1, TEAD-YAP inh 2.3, FBW7 activator -0.6 and MITF inh 3.4.
For CC1(C)CC(NS(C)(=O)=O)CC(C)(C)N1OC(=O)c1ccccc1 the results were GPR151 activ -0.8, TEAD-YAP inh 2.6, FBW7 activator 0.0 and MITF inh -1.0.
`COc1ccc(CN2CCN(c3ccccn3)CC2)cc1O` gave GPR151 activ -0.8, TEAD-YAP inh 4.3, FBW7 activator 0.2 and MITF inh 49.5.
Screening O=C(Cn1c(=O)c2ccccc2n2nncc12)Nc1ccc(Br)cc1 returned GPR151 activ 0.0, TEAD-YAP inh -3.0, FBW7 activator 0.2 and MITF inh 5.9.
O=C(Nc1ccc(N2CCOCC2)cc1)c1cc(Nc2ccc(C(F)(F)F)cc2)nc2ccccc12 was read as GPR151 activ 4.1, TEAD-YAP inh -5.3, FBW7 activator 0.6 and MITF inh 8.2.
For CCC(c1nnnn1Cc1cccs1)N1CCC(C(N)=O)CC1 (centres undefined) the results were GPR151 activ -1.3, TEAD-YAP inh -0.6, FBW7 activator 0.0 and MITF inh 2.9.
Screening COc1cc(OC)cc(C(=O)N2CCN(Cc3cccc(Cl)c3)CC2)c1 returned GPR151 activ 0.3, TEAD-YAP inh -4.5, FBW7 activator -0.4, MITF inh 52.1*, MITF confirm 11.9 and AlphaScreen intf2 19.6.
